The nature of assay [1]: qHTS for Inhibitors of Plasmodium falciparum (DD2) proliferation (AID 504314). Also: potency is read from the fitted curve at half-maximal effect.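 As to activity, negative = inhibition: parasite DNA measured by SYBR Green fluorescence after red cell lysis; plate controls were DMSO vehicle for no effect and artemisinin wells for full effect.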 The method in brief: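 Erythrocytes infected with P. falciparum Dd2 (0.3% parasitemia, 2.5% hematocrit) exposed to compound 72 h at 37C, 5% CO2. Parasite DNA quantified by SYBR Green fluorescence after saponin/Triton lysis overnight; normalized to 0.29 uM artemisinin and DMSO.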
A general note: In qHTS, concentration-response curves come from the screen itself.

The nature of assay [2]: qHTS for Inhibitors of Plasmodium falciparum (GB4) proliferation (AID 504315).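 Also: 0% = DMSO vehicle and -100% = 0.29 µM artemisinin control; nearly all actives have a fitted effect of over 50% in size.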 In outline: (§1)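 Erythrocytes infected with P. falciparum line (0.3% parasitemia, 2.5% hematocrit final) incubated with compounds 72 h at 37 °C, 5% CO2; SYBR Green lysis buffer added, fluorescence read next day. Normalized to 0.29 uM artemisinin and DMSO.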
Assay [3] is described as follows: qHTS for Inhibitors of Plasmodium falciparum (7G8) proliferation (AID 504316).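 Also: series mostly up to about 6.7 µM; 0% = DMSO vehicle and -100% = 0.29 µM artemisinin full kill; nearly all actives have a fitted effect of over 65% in size.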 The method in brief:
as §1

Assay [4] in a line: qHTS for Inhibitors of Plasmodium falciparum (HB3) proliferation (AID 504318).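 Also: 0% = DMSO vehicle and -100% = artemisinin control; nearly all actives have a fitted effect of over 60% in size.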 The method in brief:
as §1

Assay [5] can be described thus: qHTS for Inhibitors of Plasmodium falciparum (CP250) proliferation (AID 504320). Also: potency is read from the fitted curve at half-maximal effect. The method in brief:
as §1

Assay [6] concerns the target Rap guanine nucleotide exchange factor 3 (Homo sapiens) (UniProt O95398). In words: Confirmatory qHTS for antagonist of cAMP-regulated guanine nucleotide exchange factor 3 (EPAC1) (AID 1645880).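 Also: plate controls were DMSO only for no effect and full effect of the ATA control for full effect; nearly all actives have a fitted effect of over 55% in size.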 The method in brief: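 Nucleotide exchange uses 100 nM EPAC1, 250 nM RAP1B-BODIPY-GDP and 50 uM GDP, with compounds in a concentration-titration series. After 5 min at room temperature, fluorescence (480 nm ex/540 nm em) is read every 5 min for 30 min. Data are normalized to control ATA and DMSO.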

Assay [7] has the same target. In words: Confirmatory qHTS for agonist of cAMP-regulated guanine nucleotide exchange factor 3 (EPAC1) (AID 1645881).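 Also: EPAC1 catalysed release of BODIPY-GDP from Rap1B seen as fluorescence loss; 100% = effect of cAMP agonist control; nearly all actives have a fitted effect of over 75% in size.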
Assay [8] has as its target Rap guanine nucleotide exchange factor 4 (Homo sapiens) (UniProt Q8WZA2). In words: Confirmatory qHTS for agonist of cAMP-regulated guanine nucleotide exchange factor 4 (EPAC2) (AID 1645884).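 Also: nucleotide exchange releases bodipy-GDP from Rap1 and this lowers its fluorescence; % is scaled to controls: 0 for no effect and ±100 for the full control effect; nearly all actives have a fitted effect of over 65% in size.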
The target is the same in assay [9]. In words: Confirmatory qHTS for antagonist of cAMP-regulated guanine nucleotide exchange factor 4 (EPAC2) (AID 1645885). Also: nearly all actives have a fitted effect of over 25% in size.
The target in assay [10] is Rap guanine nucleotide exchange factor 3 (Homo sapiens) (UniProt O95398). In words: Counterscreen qHTS for antagonist of cAMP-regulated guanine nucleotide exchange factor 3 (EPAC1) (AID 1645888). Also: % of control where 0% means no effect. In outline: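 Measured: fluorescence of BODIPY-GDP bound to Rap1B, which falls as exchange proceeds. Conditions include 50 uM competing GDP, 5 and 30 min reads, and a later cAMP challenge for antagonist detection.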

Results filed as inconclusive are left out. Unmarked numbers belong to inactive results. The source made the active and inactive calls. Calls follow the shape of the dose curve; as a rule, active = well fitted curve in the direction sought with a large enough effect; inconclusive = small, poorly fitted or top-dose-only effect, or another doubt; inactive = no such curve, though single readings can be large; an effect the other way counts as inactive or inconclusive.

Rap guanine nucleotide exchange factor 3 (Homo sapiens), sequence (O95398 whole entry, looked up): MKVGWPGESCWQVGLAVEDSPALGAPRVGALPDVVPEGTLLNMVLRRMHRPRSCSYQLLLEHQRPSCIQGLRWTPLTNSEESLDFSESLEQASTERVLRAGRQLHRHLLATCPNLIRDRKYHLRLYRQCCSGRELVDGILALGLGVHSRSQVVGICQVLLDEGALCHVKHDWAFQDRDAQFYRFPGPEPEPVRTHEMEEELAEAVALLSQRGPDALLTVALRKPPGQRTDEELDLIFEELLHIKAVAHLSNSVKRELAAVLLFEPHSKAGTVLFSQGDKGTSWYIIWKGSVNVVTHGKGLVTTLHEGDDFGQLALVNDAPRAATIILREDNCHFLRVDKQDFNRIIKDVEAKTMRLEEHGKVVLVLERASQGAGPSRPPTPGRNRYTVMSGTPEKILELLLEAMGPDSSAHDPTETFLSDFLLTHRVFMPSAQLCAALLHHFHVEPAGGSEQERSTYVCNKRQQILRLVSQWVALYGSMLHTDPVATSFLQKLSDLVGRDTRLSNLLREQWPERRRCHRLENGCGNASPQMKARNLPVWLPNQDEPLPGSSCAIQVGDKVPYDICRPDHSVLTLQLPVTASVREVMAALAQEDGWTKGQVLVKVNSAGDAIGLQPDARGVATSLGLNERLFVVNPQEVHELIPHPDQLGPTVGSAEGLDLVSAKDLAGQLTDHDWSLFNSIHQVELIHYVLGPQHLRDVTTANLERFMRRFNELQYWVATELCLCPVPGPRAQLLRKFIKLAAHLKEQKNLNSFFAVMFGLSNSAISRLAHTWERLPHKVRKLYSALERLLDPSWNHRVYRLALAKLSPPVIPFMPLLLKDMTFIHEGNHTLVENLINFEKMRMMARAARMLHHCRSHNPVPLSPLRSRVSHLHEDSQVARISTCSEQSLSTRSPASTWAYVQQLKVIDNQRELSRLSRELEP
Rap guanine nucleotide exchange factor 4 (Homo sapiens), sequence (Q8WZA2 whole entry, looked up): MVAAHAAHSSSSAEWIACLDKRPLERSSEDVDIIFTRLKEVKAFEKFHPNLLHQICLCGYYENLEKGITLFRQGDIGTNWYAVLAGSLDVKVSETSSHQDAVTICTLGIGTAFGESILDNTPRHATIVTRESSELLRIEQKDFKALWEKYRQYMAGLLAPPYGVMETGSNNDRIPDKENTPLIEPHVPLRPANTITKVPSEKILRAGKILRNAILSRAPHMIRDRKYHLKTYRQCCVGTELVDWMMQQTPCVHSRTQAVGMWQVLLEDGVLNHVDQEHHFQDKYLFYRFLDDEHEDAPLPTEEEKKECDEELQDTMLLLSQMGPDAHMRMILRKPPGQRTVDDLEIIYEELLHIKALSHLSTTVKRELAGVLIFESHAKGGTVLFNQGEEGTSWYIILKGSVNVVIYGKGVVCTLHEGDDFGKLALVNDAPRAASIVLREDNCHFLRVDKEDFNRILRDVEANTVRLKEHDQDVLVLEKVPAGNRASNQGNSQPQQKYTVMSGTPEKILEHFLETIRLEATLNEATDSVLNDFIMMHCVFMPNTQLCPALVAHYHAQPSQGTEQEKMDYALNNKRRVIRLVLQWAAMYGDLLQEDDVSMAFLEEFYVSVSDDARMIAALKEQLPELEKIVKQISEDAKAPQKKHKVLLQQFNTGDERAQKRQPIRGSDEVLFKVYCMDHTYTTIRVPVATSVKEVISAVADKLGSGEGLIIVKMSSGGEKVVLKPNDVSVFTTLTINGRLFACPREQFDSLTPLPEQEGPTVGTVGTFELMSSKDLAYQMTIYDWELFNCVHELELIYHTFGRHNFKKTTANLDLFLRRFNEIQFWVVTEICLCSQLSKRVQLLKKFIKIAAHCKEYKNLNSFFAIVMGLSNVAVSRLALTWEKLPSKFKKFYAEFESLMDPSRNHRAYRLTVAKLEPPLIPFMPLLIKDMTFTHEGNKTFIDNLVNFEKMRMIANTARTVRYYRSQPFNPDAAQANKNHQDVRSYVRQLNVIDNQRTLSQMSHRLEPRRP

Take `COC(=O)N1C(C)=Cc2ccccc2C1CC(C)=CC(C)=O` (stereo not given): the Potency entry in assay [1], in [2], in [3], in [4] and in assay [5] was “inactive” in each case.
Regarding `COC(=O)CC=C[C@@H](C)[C@@H](C=NOC[C@@H](O)[C@H]1O[C@@H]2OC(C)(C)O[C@H]2[C@@H]1O)OC`, the Potency entry in assay [1], in [2], in [3], in [4] and in assay [5] was “inactive” throughout.
On to `COC(=O)C1=C(C)N(Cc2ccccc2)C(=O)NC1c1cccc(F)c1` (stereo not given), for which the Potency result in [1], in [2], in [3], in assay [4] and in [5] was “inactive” in each case.
Regarding `C=CCN(C)C1=NC(c2ccccc2)C(C(=O)OC)=C(C)N1CCOC` (stereo not given), the Potency entry in assay [1], in [2], in assay [3] and in [4] was “inactive” in each case.
As to `COC(=O)C1=C(C)N(CC2CC2)C(=NCCc2cccnc2)NC1c1ccccc1` (stereo not given), the Potency result in assay [1], in assay [2], in [3], in assay [4] and in assay [5] was “inactive” each time.
With `COC[C@H]1O[C@H](c2ccccc2)C=C[C@H]1OCC=C(C)C`, the Potency entry in assay [1], in assay [2], in assay [3], in assay [4] and in assay [5] was “inactive” each time.
In the case of `O=C(NC(CC1=CCCCC1)c1ccccc1)C(F)(F)F` (stereo not given), the Potency entry in assay [1], in assay [2], in assay [3], in assay [4] and in [5] was “inactive” each time.
`CCOC(=O)C1=CN(CCCc2cn(Cc3ccccc3)nn2)C(=O)NC1c1ccccc1` (stereo not given): the Potency result in assay [1], in assay [2], in assay [3], in assay [4] and in assay [5] was “inactive” each time.
On to `COC(=O)N[C@H](CC(C)=O)c1ccccc1`, for which the Potency result in assay [1], in assay [2], in assay [3], in assay [4] and in [5] was “inactive” throughout.
Consider `CC1(OC(=O)C2CCCC2)C(=O)C=C2C=C(c3ccsc3)N(C3CC3)C=C2C1=O` (stereo not given), for which, in assay [1], the activity, negative = inhibition is -0.441% [at 1.12 µM]. The Potency entry in assay [2], in assay [3], in assay [4] and in assay [5] was “inactive” each time.
Consider `CCOC(=O)c1ccc(NC(=O)CSc2nc(-c3ccc(OC)cc3)cc(C(F)(F)F)c2C#N)cc1`, for which the Potency result in assay [6] and in assay [9] was “inactive” in each case. The call in assay [7], in [8] and in assay [10] was inactive.
On to `COCCN1C(=O)NC(c2cccc(F)c2)C(C(=O)OC)=C1C` (stereo not given), for which the Potency entry in assay [1], in assay [2], in assay [3], in assay [4] and in assay [5] was “inactive” throughout.
With `COC(=O)CCC(=O)OC1(C)C(=O)C=C2C=C(C3CC3)N(Cc3ccco3)C=C2C1=O` (stereo not given), the activity, negative = inhibition in assay [1] was 0.997% [at 1.12 µM]. In addition, the Potency result in [2], in [3], in assay [4] and in assay [5] was “inactive” throughout.
As to `COC(=O)C1=C(C)N(Cc2ccccc2)C(=NCc2cc(OC)c(OC)c(OC)c2)NC1c1cccc(F)c1` (stereo not given), the Potency in assay [1] was 1190 nM (active).
Take `COc1cccc(CO[C@H]2C=C[C@@H](c3ccccc3)O[C@H]2CN=[N+]=[N-])c1`: the Potency result in assay [1], in assay [2], in [3], in [4] and in assay [5] was “inactive” throughout.
With `COC(=O)C[C@H]1c2ccccc2C2=C(C[C@@H](C)[C@H]3C(=O)NC(=O)[C@@H]23)N1C(=O)OC`, the Potency entry in [1], in [2], in [3], in [4] and in assay [5] was “inactive” each time.
Take `CC(C)CON=C1C[C@@H](O)[C@@H](O)[C@@H]2[C@H]3C(=O)N(C[C@@H]4CCCO4)C(=O)[C@@H]3CC[C@H]12`: the Potency result in assay [1], in assay [2], in assay [3] and in [4] was “inactive” throughout.
As to `CC(=CC[Si](C)(C)C)CCC=O`, the Potency entry in [1] and in assay [2] was “inactive” in each case.
`CC12C=C(C=CC=Cc3ccco3)C(C)(C1)C(C=Cc1ccco1)CC2=O` (stereo not given): the Potency entry in assay [1], in assay [2], in assay [3], in assay [4] and in assay [5] was “inactive” throughout.
In the case of `COc1ccc(COC(=O)NN=C2C[C@@H](O)[C@@H](O)[C@@H]3[C@H]4C(=O)N(C5CCCCC5)C(=O)[C@@H]4CC[C@H]23)cc1`, the Potency entry in [1], in assay [2], in assay [3], in assay [4] and in assay [5] was “inactive” in each case.
Turning to `C=CCOC(=O)NC(c1ccc(F)c(F)c1)S(=O)(=O)c1ccc(Cl)cc1` (stereo not given), the Potency entry in assay [1], in [2], in assay [3] and in [4] was “inactive” in each case.
`C=CCOC(=O)N[C@H](c1ccc2ccccc2c1)[C@H](C)C=CCC(=O)OC`: the Potency entry in assay [1], in assay [2], in assay [3], in [4] and in assay [5] was “inactive” throughout.
Consider `C[C@H]1[C@H](N=[N+]=[N-])[C@H](O)CCO[C@@H]1c1ccccc1`, for which the Potency result in assay [1], in assay [2], in [3], in [4] and in assay [5] was “inactive” each time.
For `COCC=CC1=CC2=CC(=O)C(C)(OC(=O)c3cnc4ccccc4n3)C(=O)C2=CN1Cc1ccc(OC)cc1` (stereo not given), the Potency result in assay [1], in assay [2], in [3], in assay [4] and in [5] was “inactive” in each case.
As to `COC(=O)C1=C(C(=O)OC)[C@@H]2N(C)c3ccccc3[C@@]23C[C@@H](C(=O)OC)N(C(=O)c2ccco2)C3=N1`, the Potency entry in assay [1], in assay [2], in assay [4] and in assay [5] was “inactive” throughout.
As for `C=CC1=C2C=C(C3CC3)N(C3CCCCC3)C=C2C(=O)C(C)(OC(=O)c2ccco2)C1=O` (stereo not given), the activity, negative = inhibition in assay [1] is 1.92% [at 1.12 µM]. Besides, the Potency result in [2], in assay [3] and in assay [5] was “inactive” throughout.
As to `C=C(C)C(=O)OC[C@H]1CN2[C@H](c3ccc(Br)cc3)[C@H](C)CC[C@H]2C(=O)O1`, the Potency entry in assay [1] and in [3] was “inactive” throughout. Moreover, in assay [5], the Potency is 1510 nM (active).
Consider `CCCCC1=CC2=C(c3ccco3)C(=O)C(C)(OC(=O)c3ccc(OC)cc3)C(=O)C2=CN1Cc1ccco1` (stereo not given), for which the Potency entry in [1], in assay [2], in [4] and in assay [5] was “inactive” throughout.
